Source: PubChem
Shn3 3UTR inh: inhibitors of Schnurri-3 3'UTR reporter in osteoblasts | 0.52% of 360,000 active | inhibition, % at 12.5 µM | Clone20 osteoblast Shn3 3'UTR firefly luciferase, 24 h | AID 588674;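 active means mean inhibition of at least 75% with every replicate also reaching 75%; inconclusive means mean inhibition at least 75% but some replicate below; inactive means mean inhibition below 75%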;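 further: 0% = median of neutral control wells and 100% = pilot-screen positive control compound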
LGR2 antag: inhibitors of bursicon-induced Drosophila LGR2 receptor cAMP signaling. HEK293 LGR2, CRE-luciferase, bursicon-stimulated, 4 h. inhibition, % at 9.99 µM. 0.35% of 380,000 active;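 active means drop in luminescence signal, shown as inhibition above about 50% in the replicate tests, limit read from the data, passing the limit was not always enough; inconclusive means probably only some replicates passing the limit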;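 further: agonist challenge used bursicon conditioned medium at about half maximal strength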
EWS-Fli block: EWS/Fli transcriptional activity inhibition; AID 651661; 0.67% of 350,000 active; A673 NR0B1-luciferase reporter, viability-normalised; inhibition, % at 12.6 µM;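 active means mean inhibition of at least 50% after viability correction, with every replicate also passing that limit; inconclusive means mean reaches 50% but only one of two replicates passes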;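 further: firefly luciferase signal divided by Alamar Blue viability fluorescence both relative to DMSO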
LMP1 NFkB inh: inhibitors of Epstein-Barr LMP1-induced NF-kappaB reporter; LMP1-induced NF-kappaB luciferase reporter cells, luminescence; inhibition, % at 12.5 µM; 0.69% of 350,000 active; AID 504558; in the data active means inhibition above about 41%; inconclusive means no clear call, values can overlap the other calls;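 further: 0% = neutral control wells and 100% = reference inhibitor control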
PAX8 reporter: inhibitors of PAX8 transcriptional activity in RMG-I cells; RMG-I TPO-luciferase reporter, SteadyGlo, 24 h; inhibition, % at 12.6 µM; 1.2% of 360,000 active;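 active means mean replicate inhibition at least 60% with every replicate also reaching 60%; inconclusive means only one of the two criteria is met; inactive means mean below 60% and not all replicates reaching 60%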;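 further: luciferase light reporting Pax8 driven TPO promoter activity; plate controls were median of neutral control wells for no effect and mitoxantrone controls for full effect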
TRPM1 prom inh: MITF TRPM1 promoter inhibition in SK-MEL-5 cells; SK-MEL-5 TRPM1 promoter luciferase, 24 h; inhibition, % at 12.5 µM; 0.83% of 330,000 active;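 active means mean inhibition across replicates of 60% or more, whatever share of single replicates reaches that level; inconclusive means some that reach 60%, reason not given; inactive means mean inhibition across replicates below 60%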
* = called active by the depositor; ? = inconclusive; · = no result given. Sampled rows, rich in hits. Any-hit rate of the full collection: about 2.2%.

SMILES	Shn3 3UTR inh	LGR2 antag	EWS-Fli block	LMP1 NFkB inh	PAX8 reporter	TRPM1 prom inh
CSc1ccc(S(=O)(=O)NC(C)c2ccccc2)cc1 (stereo unspecified)	14.0	-2.3	-18.8	3.5	-5.1	2.3
C[C@H](CO)N1C[C@H](C)[C@H](CN(C)C(=O)Nc2ccc3c(c2)OCO3)Oc2ccc(NC(=O)CCN3CCOCC3)cc2C1=O	·	0.5	-8.7	·	·	·
CCOC(=O)c1c(C)[nH]c(C(=O)N/N=C\c2ccccc2O)c1C	53.6	-33.9	-64.8	52.2*	-52.4	18.6
O=C(O)c1ccc(N/N=C/c2ccc(OC(=O)c3ccccc3Cl)cc2)cc1	-17.0	57.6*	-53.9	25.0	27.7	12.5
CCOC(=O)c1c(NC(=O)CN2C(=O)NC3(CCCCC3C)C2=O)sc(C)c1C (stereo unspecified)	17.4	-39.2	·	8.1	15.9	2.4
CC(=O)c1cn(CCOc2cc(C)ccc2C)c2ccccc12	89.9*	12.8	28.9	-0.5	44.1	21.4
Cc1ccc(-c2nnc(-c3ccccc3)c(-c3ccccc3)n2)cc1	14.1	7.4	1.2	-0.8	19.8	-13.1
COc1ccc2c3c([nH]c2c1)[C@@H](CO)N(C(=O)Cc1ccccc1)CC31CCN(C(=O)Nc2ccccc2F)CC1	·	-13.8	0.9	·	·	·
Oc1ccc(C[C@H]2CNC(=S)N2CC2CCCN2C[C@H](Cc2ccc(O)cc2)N2C[C@H](Cc3ccccc3)N(CC3CCCCC3)C2=S)cc1 (stereo partly specified)	78.8	15.1	11.3	11.0	86.9*	34.7
O=S(=O)(Nc1cc(Sc2ncn[nH]2)c(O)c2ccccc12)c1ccccc1	93.4*	97.0*	38.2	1.2	110.6*	40.5
Cc1ccc(CN=c2c([N+](=O)[O-])nn(-c3ccc4c(c3)OCCO4)n2O)cc1	-29.5	-9.0	·	-18.6	·	7.2
CO[C@@H]1CN(C)C(=O)c2cc(NC(=O)NC(C)C)ccc2OC[C@H](C)N(Cc2cncnc2)C[C@@H]1C	·	-1.3	-2.0	·	-5.6	·
C[C@@H]1CCCCO[C@H](CN(C)Cc2ccc(C(F)(F)F)cc2)[C@H](C)CN([C@@H](C)CO)C(=O)c2cc(NC(=O)Nc3ccc(F)cc3)ccc2O1	·	9.1	15.6	·	91.3*	·
CCOC(=O)Nc1ccc2c(c1)N(C(=O)CCN1CCOCC1)c1ccccc1S2	3.1	-42.8	-1.0	-3.7	-6.7	-0.9
CCCNC(=O)Nc1ccc2c(c1)C(=O)N(C)C[C@H](OC)[C@H](C)CN(CCC(F)(F)F)[C@H](C)CO2	·	12.5	12.0	·	·	·
C[C@@H]1CCCCO[C@@H](CN(C)C(=O)NC2CCCCC2)[C@@H](C)CN([C@@H](C)CO)C(=O)c2cc(NC(=O)Nc3ccc(C(F)(F)F)cc3)ccc2O1	·	13.2	3.6	·	74.3*	·
CCCC(=O)Nc1cccc(S(=O)(=O)N(C)c2ccccc2)c1	22.1	-8.1	·	4.7	5.5	-0.2
Cc1cc(N/N=C/c2ccccc2O)c2ccccc2n1	-24.1	-10.8	2.9	-19.5	5.2	7.6
C[C@H]1CCCCO[C@H](CN(C)Cc2ccc(Cl)c(Cl)c2)[C@@H](C)CN([C@@H](C)CO)C(=O)c2cc(NS(=O)(=O)c3ccccc3)ccc2O1	·	-3.5	15.2	·	5.5	·
CN1c2ccc(C#Cc3cccnc3)cc2[C@@H]2[C@@H](CCN2C(=O)Cc2cccnc2)[C@@H]1CO	·	-3.2	-12.1	·	87.9*	·
C[C@@H]1CCCCO[C@H](CN(C)Cc2ccc(Cl)c(Cl)c2)[C@@H](C)CN([C@@H](C)CO)C(=O)c2cc(NS(=O)(=O)c3ccccc3)ccc2O1	·	·	18.5	·	103.5*	·
C#CCOCCOCCOCCNc1nc(N2CCN(C(=O)CCCCCCCCCCNC(=O)[C@H](CCCCN)n3cc(C)nn3)CC2)nc(N2CCN(C(=O)CCCCCCCCCCNC(=O)[C@@H]([C@H](C)CC)n3cc(CCCCCN)nn3)CC2)n1	77.5	·	·	-2.4	·	105.0*
O=c1oc2ccccc2cc1-c1cn2cccnc2n1	-10.0	·	·	28.6	·	-1.3
C[C@H](CO)N1C[C@H](C)[C@H](CN(C)CC2CC2)OCCCC[C@H](C)Oc2ccc(NC(=O)Nc3ccc(C(F)(F)F)cc3)cc2C1=O	·	15.8	4.9	·	72.6*	·
C[C@H]1CCCCO[C@@H](CN(C)CC2CCCCC2)[C@@H](C)CN([C@@H](C)CO)C(=O)c2cc(NS(=O)(=O)c3ccccc3)ccc2O1	·	-5.4	13.2	·	24.6	·
SMILES	Shn3 3UTR inh	LGR2 antag	EWS-Fli block	LMP1 NFkB inh	PAX8 reporter	TRPM1 prom inh
Cc1ccc(S(=O)(=O)Nc2ccc3c(c2)CC(=O)N([C@H](C)CO)C[C@H](C)[C@H](CN(C)S(=O)(=O)c2ccc(F)cc2)O3)cc1	·	10.7	6.4	·	79.0*	·
COc1ccccc1NC(=O)N[C@H]1CC[C@@H](CCNC(=O)Cc2ccccn2)O[C@@H]1CO	·	-21.2	2.4	·	16.7	·
C[C@@H]1CCCCO[C@H](CN(C)Cc2ccccc2)[C@H](C)CN([C@H](C)CO)C(=O)c2cc(NC(=O)c3ccccc3)ccc2O1	·	18.9	5.4	·	-7.8	·
COc1ccccc1C#Cc1ccc2c(c1)O[C@@H](CN(C)Cc1ccncc1)[C@H](C)CN([C@H](C)CO)S2(=O)=O	·	34.0	37.6	·	99.1*	·
c1ccc(-c2ncc3c(ccc4ccccc43)n2)cc1	15.1	80.8*	·	19.2	-106.8	0.4
CCOc1cc(C(=O)CSc2nnc(CNc3ccc(Cl)cc3)o2)ccc1NC(=O)CC	84.4*	9.6	40.4	-6.1	·	85.4*
